From PubChem BioAssay (NCI)
Compounds without any hit were thinned out: in the full panel of roughly 79,000, 15% have a hit. Values without a mark were called inactive. Active and inactive are the calls of the source. Rule as the data show it: active = growth inhibition above about 70%; inactive = the rest.

Legend:
[1] = NCI Yeast Anticancer Drug Screen. Data for the rad52 strain (AID 147);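 also: 0% = growth of vehicle-treated control cultures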; details: S. cerevisiae rad52 mutant growth inhibition, hits give high values
How it was run: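 DNA repair-defective yeast; compound exposure; growth scored against vehicle controls.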

[2] = NCI Yeast Anticancer Drug Screen. Data for the wt1 strain (AID 149);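 also: 0% = growth of vehicle-treated wt1 cultures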; details: S. cerevisiae wt1 strain (SPY 50644) growth inhibition, hits give high values
How it was run: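 Yeast wt1 strain exposed to compounds; growth inhibition measured relative to vehicle-treated controls.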

[3] = NCI Yeast Anticancer Drug Screen. Data for the rad50EPP+ strain (AID 151);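 also: 0% = growth of vehicle-treated control cultures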; details: S. cerevisiae rad50 mutant strain, hits give high values
How it was run: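 rad50EPP+ yeast treated with test compounds. Readout: growth vs vehicle control.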

[4] = NCI Yeast Anticancer Drug Screen. Data for the mgt1 strain (AID 153); details: S. cerevisiae mgt1 mutant growth inhibition, hits give high values
How it was run: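 Growth inhibition relative to vehicle controls was scored for the mgt1 yeast strain after compound exposure.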

[5] = NCI Yeast Anticancer Drug Screen. Data for the rad50 strain (AID 155);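 also: 0% = growth of vehicle-only cultures of the same strain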; details: S. cerevisiae rad50 strain growth inhibition, hits give high values
How it was run: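 Yeast carrying a defined DNA repair defect were exposed to test compounds, and growth was compared with vehicle-treated controls to give percent inhibition.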

[6] = NCI Yeast Anticancer Drug Screen. Data for the mec2-1 strain (AID 157); details: S. cerevisiae mec2-1 strain, hits give high values
How it was run: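 Growth inhibition is read against vehicle-treated controls after compound exposure of the mec2-1 yeast strain, which is defective in DNA damage repair or cell cycle control.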

[7] = NCI Yeast Anticancer Drug Screen. Data for the rad14 strain (AID 159);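 also: 0% = growth of vehicle-treated control cultures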; details: S. cerevisiae rad14 strain growth inhibition, hits give high values
How it was run: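 Yeast cells carrying a defined DNA-repair defect were exposed to compounds, and growth inhibition was calculated relative to vehicle-treated control cultures.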

[8] = NCI Yeast Anticancer Drug Screen. Data for the sgs1 mgt1 strain (AID 161);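 also: 0% = growth of cultures given vehicle only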; details: S. cerevisiae sgs1 mgt1 strain, hits give high values
How it was run: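 Growth of a repair-deficient yeast mutant was monitored after compound treatment and expressed as inhibition relative to vehicle-treated cultures.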

[9] = NCI Yeast Anticancer Drug Screen. Data for the CLN2oe strain (AID 163);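 also: 0% = growth of vehicle-only control cultures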; details: S. cerevisiae CLN2oe strain, hits give high values
How it was run: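 Compound-treated yeast; growth vs vehicle ctrl = % inhibition. Genetically altered strain (cell-cycle control).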

[10] = NCI Yeast Anticancer Drug Screen. Data for the cln2 rad14 strain (AID 165);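 also: 0% = growth equal to vehicle treated cultures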; details: S. cerevisiae cln2 rad14 strain, hits give high values
How it was run: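 Growth inhibition, relative to vehicle-treated controls, is the read-out. The test organism is a yeast strain with defined genetic alterations, cln2 rad14.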

[11] = NCI Yeast Anticancer Drug Screen. Data for the bub3 strain (AID 167); details: S. cerevisiae bub3 mutant strain, hits give high values
How it was run: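 Compounds were applied to a genetically altered yeast strain carrying a cell-cycle control defect. Growth inhibition was scored against vehicle-treated controls.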

[12] = NCI Yeast Anticancer Drug Screen. Data for the wt2 strain (AID 169);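 also: 0% = growth of vehicle-treated yeast cultures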; details: S. cerevisiae wt2 strain growth inhibition, hits give high values
How it was run: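 Compound exposure of yeast; growth compared with vehicle controls; inhibition reported.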

[13] = NCI Yeast Anticancer Drug Screen. Data for the mlh1 strain (AID 171);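 also: 0% = growth of vehicle-treated control cultures of the same strain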; details: S. cerevisiae mlh1 strain growth inhibition, hits give high values
How it was run: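 Compounds are applied to a genetically altered yeast strain, and its growth is compared with that of vehicle-treated cultures to give percent inhibition.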

[14] = NCI Yeast Anticancer Drug Screen. Data for the sgs1 strain (AID 173);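 also: 0% = growth of vehicle-only control cultures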; details: S. cerevisiae sgs1 mutant, hits give high values
How it was run: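 Compounds applied to genetically altered yeast; growth compared with vehicle-treated cultures to give % inhibition.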

[15] = NCI Yeast Anticancer Drug Screen. Data for the mlh1 rad18 strain (AID 175); details: S. cerevisiae mlh1 rad18 strain growth inhibition, hits give high values
How it was run: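 Cells of a genetically altered yeast strain, deficient in DNA damage repair, were treated with compound. Their growth was then compared with that of vehicle-treated cultures to give inhibition.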

[16] = NCI Yeast Anticancer Drug Screen. Data for the rad18 strain (AID 177); details: S. cerevisiae rad18 mutant growth inhibition, hits give high values
How it was run: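 Compounds are applied to a repair-deficient yeast strain, and growth is compared with that of vehicle-treated cultures to give percent inhibition.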

[17] = at 5.0 µM (retest, dose inferred, filed as 0.5)
[18] = at 50.0 µM (retest, dose inferred, filed as 5.0)

Structure (SMILES): O=C1c2ccccc2-c2nc3ccccc3nc21
- growth inhibition ([1]; at 1.2 µM): -27%
- growth inhibition ([1]; at 3.7 µM): -30%
- growth inhibition ([1]; at 11.0 µM): -10%
- growth inhibition ([1]; at 33.0 µM): 90% (active)
- growth inhibition ([1]; at 100.0 µM): 91% (active)
- growth inhibition ([2]; at 1.2 µM): -20%
- growth inhibition ([2]; at 3.7 µM): -17%
- growth inhibition ([2]; at 11.0 µM): -11%
- growth inhibition ([2]; at 33.0 µM): 33%
- growth inhibition ([2]; at 100.0 µM): 66%
- growth inhibition ([3]; at 1.2 µM): 3%
- growth inhibition ([3]; at 3.7 µM): 28%
- growth inhibition ([3]; at 11.0 µM): 79% (active)
- growth inhibition ([3]; at 33.0 µM): 95% (active)
- growth inhibition ([3]; at 100.0 µM): 81% (active)
- growth inhibition ([4]; at 1.2 µM): -50%
- growth inhibition ([4]; at 3.7 µM): -43%
- growth inhibition ([4]; at 11.0 µM): -26%
- growth inhibition ([4]; at 33.0 µM): -1%
- growth inhibition ([4]; at 100.0 µM): 61%
- growth inhibition ([5]; at 1.2 µM): -6%
- growth inhibition ([5]; at 3.7 µM): -15%
- growth inhibition [5, 17]: 80% (active)
- growth inhibition ([5]; at 11.0 µM): 0%
- growth inhibition ([5]; at 33.0 µM): 85% (active)
- growth inhibition [5, 18]: 97% (active)
- growth inhibition ([5]; at 50.0 µM): -20.6%
- growth inhibition ([5]; at 100.0 µM): 83% (active)
- growth inhibition ([6]; at 1.2 µM): -79%
- growth inhibition ([6]; at 3.7 µM): -54%
- growth inhibition [6, 17]: 83% (active)
- growth inhibition ([6]; at 11.0 µM): -41%
- growth inhibition ([6]; at 33.0 µM): 50%
- growth inhibition [6, 18]: 98% (active)
- growth inhibition ([6]; at 50.0 µM): -35.1%
- growth inhibition ([6]; at 100.0 µM): 67%
- growth inhibition ([7]; at 1.2 µM): -43%
- growth inhibition ([7]; at 3.7 µM): -39%
- growth inhibition ([7]; at 11.0 µM): -31%
- growth inhibition ([7]; at 33.0 µM): 15%
- growth inhibition ([7]; at 100.0 µM): 46%
- growth inhibition [8, 17]: -21%
- growth inhibition [8, 18]: 25%
- growth inhibition ([8]; at 50.0 µM): -24.4%
- growth inhibition ([9]; at 1.2 µM): -38%
- growth inhibition ([9]; at 3.7 µM): -18%
- growth inhibition ([9]; at 11.0 µM): -39%
- growth inhibition ([9]; at 33.0 µM): -9%
- growth inhibition ([9]; at 100.0 µM): 34%
- growth inhibition [10, 17]: 25%
- growth inhibition [10, 18]: 52%
- growth inhibition ([10]; at 50.0 µM): 3.35%
- growth inhibition ([11]; at 1.2 µM): -19%
- growth inhibition ([11]; at 3.7 µM): -13%
- growth inhibition [11, 17]: 21%
- growth inhibition ([11]; at 11.0 µM): -11%
- growth inhibition ([11]; at 33.0 µM): 46%
- growth inhibition [11, 18]: 39%
- growth inhibition ([11]; at 50.0 µM): -14.2%
- growth inhibition ([11]; at 100.0 µM): 66%
- growth inhibition ([12]; at 1.2 µM): -25%
- growth inhibition ([12]; at 3.7 µM): -22%
- growth inhibition ([12]; at 11.0 µM): -10%
- growth inhibition ([12]; at 33.0 µM): 28%
- growth inhibition ([12]; at 100.0 µM): 61%
- growth inhibition ([13]; at 1.2 µM): -31%
- growth inhibition ([13]; at 3.7 µM): -30%
- growth inhibition ([13]; at 11.0 µM): -25%
- growth inhibition ([13]; at 33.0 µM): -1%
- growth inhibition ([13]; at 100.0 µM): 61%
- growth inhibition ([14]; at 1.2 µM): -48%
- growth inhibition ([14]; at 3.7 µM): -57%
- growth inhibition ([14]; at 11.0 µM): -57%
- growth inhibition ([14]; at 33.0 µM): -19%
- growth inhibition ([14]; at 100.0 µM): 36%
- growth inhibition [15, 17]: 84% (active)
- growth inhibition [15, 18]: 99% (active)
- growth inhibition ([15]; at 50.0 µM): 66.7%
- growth inhibition ([16]; at 1.2 µM): -47%
- growth inhibition ([16]; at 3.7 µM): -38%
- growth inhibition ([16]; at 11.0 µM): -28%
- growth inhibition ([16]; at 33.0 µM): 12%
- growth inhibition ([16]; at 100.0 µM): 58%

Structure (SMILES): Oc1ccc(NCn2c(=S)sc3ccccc32)cc1
- growth inhibition ([1]; at 1.2 µM): -1%
- growth inhibition ([1]; at 3.7 µM): -10%
- growth inhibition ([1]; at 11.0 µM): -7%
- growth inhibition ([1]; at 33.0 µM): 38%
- growth inhibition ([1]; at 100.0 µM): 97% (active)
- growth inhibition ([2]; at 1.2 µM): -24%
- growth inhibition ([2]; at 3.7 µM): -17%
- growth inhibition ([2]; at 11.0 µM): -16%
- growth inhibition ([2]; at 33.0 µM): 29%
- growth inhibition ([2]; at 100.0 µM): 97% (active)
- growth inhibition ([3]; at 1.2 µM): -6%
- growth inhibition ([3]; at 3.7 µM): -21%
- growth inhibition ([3]; at 11.0 µM): -25%
- growth inhibition ([3]; at 33.0 µM): -16%
- growth inhibition ([3]; at 100.0 µM): 82% (active)
- growth inhibition ([4]; at 1.2 µM): 14%
- growth inhibition ([4]; at 3.7 µM): 17%
- growth inhibition ([4]; at 11.0 µM): 37%
- growth inhibition ([4]; at 33.0 µM): 87% (active)
- growth inhibition ([4]; at 100.0 µM): 98% (active)
- growth inhibition ([5]; at 1.2 µM): -2%
- growth inhibition ([5]; at 3.7 µM): 12%
- growth inhibition [5, 17]: 62%
- growth inhibition ([5]; at 11.0 µM): 5%
- growth inhibition ([5]; at 33.0 µM): 42%
- growth inhibition [5, 18]: 100% (active)
- growth inhibition ([5]; at 50.0 µM): 58.5%
- growth inhibition ([5]; at 100.0 µM): 95% (active)
- growth inhibition ([6]; at 1.2 µM): 19%
- growth inhibition ([6]; at 3.7 µM): 27%
- growth inhibition [6, 17]: 63%
- growth inhibition ([6]; at 11.0 µM): 26%
- growth inhibition ([6]; at 33.0 µM): 84% (active)
- growth inhibition [6, 18]: 100% (active)
- growth inhibition ([6]; at 50.0 µM): 73.8% (active)
- growth inhibition ([6]; at 100.0 µM): 99% (active)
- growth inhibition ([7]; at 1.2 µM): -11%
- growth inhibition ([7]; at 3.7 µM): -8%
- growth inhibition ([7]; at 11.0 µM): -6%
- growth inhibition ([7]; at 33.0 µM): 62%
- growth inhibition ([7]; at 100.0 µM): 98% (active)
- growth inhibition [8, 17]: 2%
- growth inhibition [8, 18]: 99% (active)
- growth inhibition ([8]; at 50.0 µM): 91.2% (active)
- growth inhibition ([9]; at 1.2 µM): -16%
- growth inhibition ([9]; at 3.7 µM): -13%
- growth inhibition ([9]; at 11.0 µM): -32%
- growth inhibition ([9]; at 33.0 µM): 34%
- growth inhibition ([9]; at 100.0 µM): 97% (active)
- growth inhibition [10, 17]: 58%
- growth inhibition [10, 18]: 98% (active)
- growth inhibition ([10]; at 50.0 µM): 40%
- growth inhibition ([11]; at 1.2 µM): 14%
- growth inhibition ([11]; at 3.7 µM): 32%
- growth inhibition [11, 17]: 32%
- growth inhibition ([11]; at 11.0 µM): 26%
- growth inhibition ([11]; at 33.0 µM): 68%
- growth inhibition [11, 18]: 98% (active)
- growth inhibition ([11]; at 50.0 µM): 73.2% (active)
- growth inhibition ([11]; at 100.0 µM): 98% (active)
- growth inhibition ([12]; at 1.2 µM): -28%
- growth inhibition ([12]; at 3.7 µM): -14%
- growth inhibition ([12]; at 11.0 µM): -10%
- growth inhibition ([12]; at 33.0 µM): 64%
- growth inhibition ([12]; at 100.0 µM): 97% (active)
- growth inhibition ([13]; at 1.2 µM): -44%
- growth inhibition ([13]; at 3.7 µM): -23%
- growth inhibition ([13]; at 11.0 µM): -9%
- growth inhibition ([13]; at 33.0 µM): 63%
- growth inhibition ([13]; at 100.0 µM): 97% (active)
- growth inhibition ([14]; at 1.2 µM): 4%
- growth inhibition ([14]; at 3.7 µM): 5%
- growth inhibition ([14]; at 11.0 µM): 4%
- growth inhibition ([14]; at 33.0 µM): 69%
- growth inhibition ([14]; at 100.0 µM): 96% (active)
- growth inhibition [15, 17]: 51%
- growth inhibition [15, 18]: 100% (active)
- growth inhibition ([15]; at 50.0 µM): 63%
- growth inhibition ([16]; at 1.2 µM): -1%
- growth inhibition ([16]; at 3.7 µM): -5%
- growth inhibition ([16]; at 11.0 µM): -11%
- growth inhibition ([16]; at 33.0 µM): 48%
- growth inhibition ([16]; at 100.0 µM): 96% (active)
